Source: PubChem
GLD-1 TGE inh – GLD-1-TGE RNA interaction inhibition (C. elegans); 320,000 tested, 0.44% active; purified GLD-1 + fluorescein TGE RNA, fluorescence polarization; inhibition, % at 5.96 µM; Q17339; AID 2280;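 active = percent inhibition above a per-plate cutoff, the plate mean of test compounds plus 3 SD, cut at about 30% in these data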
MEX-5 binding – C. elegans MEX-5 TCR-2 RNA binding activity; activity score (negative = inhibition of binding), % at 10 µM; 300,000 tested, 0.38% active; Q9XUB2; MEX-5/FITC-TCR2 RNA binding, fluorescence polarization; hits give low values;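 active = inhibition past about -25% in most replicates, and total fluorescence under double the plate's negative control median, limit read from the data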
EBV gp42 inh – blocks Epstein-Barr virus glycoprotein 42 binding. Q1HVG2. Fluorescence polarization binding assay, mP read-out. inhibition, % (tested at 21.74 µM). 220,000 tested, 0.42% active. AID 1085; in the data active = inhibition above about 50%
eLon inh – inhibits E. coli Lon protease; P0A9M0; 360,000 tested, 0.42% active; inhibition, % at 7.94 µM; purified E. coli Lon protease, fluorescence polarization; in the data active = inhibition above about 13%, passing the limit was not always enough
Target sequence (P0A9M0 whole entry, looked up): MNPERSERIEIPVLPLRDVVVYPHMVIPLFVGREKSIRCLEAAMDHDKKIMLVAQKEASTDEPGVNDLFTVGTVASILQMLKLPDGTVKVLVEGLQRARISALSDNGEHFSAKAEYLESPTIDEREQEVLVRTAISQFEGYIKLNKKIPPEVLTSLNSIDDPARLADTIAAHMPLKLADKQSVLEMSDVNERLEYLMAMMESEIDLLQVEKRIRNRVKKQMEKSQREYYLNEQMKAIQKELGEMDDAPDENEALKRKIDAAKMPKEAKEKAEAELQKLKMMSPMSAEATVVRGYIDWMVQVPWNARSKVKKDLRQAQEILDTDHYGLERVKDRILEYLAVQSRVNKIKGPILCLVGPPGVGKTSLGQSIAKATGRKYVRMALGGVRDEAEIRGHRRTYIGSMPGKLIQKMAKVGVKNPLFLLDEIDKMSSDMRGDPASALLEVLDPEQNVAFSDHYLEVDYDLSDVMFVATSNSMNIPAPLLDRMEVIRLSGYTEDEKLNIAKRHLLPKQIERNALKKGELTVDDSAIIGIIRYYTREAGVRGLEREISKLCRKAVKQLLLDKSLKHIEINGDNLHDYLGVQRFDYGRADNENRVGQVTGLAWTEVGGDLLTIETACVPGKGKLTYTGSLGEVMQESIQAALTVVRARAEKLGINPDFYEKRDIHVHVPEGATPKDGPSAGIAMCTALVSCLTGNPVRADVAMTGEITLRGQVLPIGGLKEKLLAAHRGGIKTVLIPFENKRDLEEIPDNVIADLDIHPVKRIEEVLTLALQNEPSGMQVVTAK
Bcl-xL primary – blocks human Bcl-xL binding to Bim BH3 peptide | AID 2129 | inhibition, % at 10.9 µM | GST-Bcl-xL / FITC-Bim BH3 peptide fluorescence polarization | 320,000 tested, 0.7% active | Q07817;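 active = inhibition above the mean of all tested compounds plus 3 SD, cutoff set per campaign, cut at about 30% in these data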;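 note: inhibitors lower millipolarization by displacing the labeled peptide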
MCL1-BIM inh – disrupts human MCL1 binding to BIM-BH3 peptide | 320,000 tested, 0.68% active | AID 2057 | Q07820 | GST-MCL1 / FITC-Bim-BH3 fluorescence polarization | inhibition, % at 10.9 µM;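 active = inhibition above the mean inhibition of all tested compounds plus 3 SD, set per campaign, cut at about 40% in these data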;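 note: higher means more loss of mP so more displacement of Bim peptide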
E coli Lon conf – E. coli Lon inhibition confirmation | shares compounds with eLon inh | AID 602230 | inhibition, % at 7.94 µM | 1,400 tested, 31% active | purified E. coli Lon, fluorescence polarization; in the data active = inhibition above about 16%
Large screens that a line does not name were inactive (follow-up assays come after a bar, where shown). An excerpt weighted towards active compounds, which were near 1.5% of everything screened.

CC1(C(=O)NS(=O)(=O)c2cccc(Cl)c2)CCN1C(=O)CCc1ccccc1 (configuration not stated)	none (no result: GLD-1 TGE inh, MEX-5 binding, EBV gp42 inh, Bcl-xL primary, MCL1-BIM inh)
N#CC1(NC(=O)COC(=O)c2nccnc2N)CCCCC1	none (no result: EBV gp42 inh)
COc1ccc(S(=O)(=O)NNC(=O)Nc2ccc(C)cc2C)c(OC)c1	none (no result: EBV gp42 inh)
N#CC1=C(N)Oc2ccc3ccc(O)cc3c2C1c1ccsc1 (configuration not stated)	MEX-5 binding -46.9, EBV gp42 inh 161.4, eLon inh active (no result: GLD-1 TGE inh, Bcl-xL primary, MCL1-BIM inh) | E coli Lon conf active
CCOCCn1cnc2sc(C(=O)NCC(=O)OCC)c(C)c2c1=O	eLon inh 15 | E coli Lon conf inactive
COc1ccc(Cl)cc1NC(=O)CN(C)C(=O)Cc1n[nH]c(=O)c2ccccc12	none (no result: EBV gp42 inh)
COc1ccc(C(=O)COC(=O)c2ccccc2C(=O)N(C)c2ccccc2)c(OC)c1	eLon inh 40 (no result: EBV gp42 inh) | E coli Lon conf inactive
CCOC(=O)N1CCN(C(=O)CSc2ccc3nnc(-c4ccncc4)n3n2)CC1	eLon inh 24 | E coli Lon conf inactive
COc1cc(/C=N/NS(=O)(=O)c2ccc(C)c([N+](=O)[O-])c2)cc([N+](=O)[O-])c1O	none (no result: EBV gp42 inh)
O=C(Nc1ccc(Br)cn1)c1cccc2ccccc12	none (no result: EBV gp42 inh)
CCN(CC)C(=O)CSc1nnc2c3ccccc3n(C)c2n1	none (no result: EBV gp42 inh)
CN(CC(=O)Nc1ccccc1Cl)C(=O)Cn1cnc2ccccc2c1=O	none (no result: GLD-1 TGE inh, MEX-5 binding, EBV gp42 inh, Bcl-xL primary, MCL1-BIM inh)
CCOc1cc(C2C(C(=O)c3ccco3)=C(O)C(=O)N2CC2CCCO2)ccc1O (configuration not stated)	none (no result: EBV gp42 inh)
COc1ccc(C2C(C(=O)O)c3ccccc3C(=O)N2C)cc1Br (configuration not stated)	eLon inh 19 | E coli Lon conf inactive
O=S(=O)(c1cccc2cccnc12)N1CCCCC1	none (no result: EBV gp42 inh)
CCCCN1C(=O)C(O)=C(C(C)=O)C1c1ccccc1[N+](=O)[O-] (configuration not stated)	none
C#CCOC(=O)c1cc(Cl)c(=O)n(Cc2ccc(Cl)cc2Cl)c1	none (no result: EBV gp42 inh)
COC(=O)CCC(=O)OC1(C)C(=O)C=C2C=C(C3CC3)N(C(CO)CO)C=C2C1=O (configuration not stated)	eLon inh 26.8 | E coli Lon conf inactive
CCN(CC)S(=O)(=O)c1ccc(C(=O)NCc2cccs2)cc1	eLon inh 19 | E coli Lon conf inactive
Cc1cc(C)cc(-n2c3ccc(NC(=S)NC4CCCCC4)cc3c(=O)n2C)c1	none (no result: GLD-1 TGE inh, MEX-5 binding, EBV gp42 inh, Bcl-xL primary, MCL1-BIM inh)
CC(=O)c1ccc(N(CC(=O)NC2CCCC2)C(=O)CCC(=O)Nc2cc(C)on2)cc1	none (no result: EBV gp42 inh)
Cc1cc(OCC(=O)N2CCOCC2)ccc1NC(=O)c1ccccc1C	eLon inh 16.6 (no result: EBV gp42 inh) | E coli Lon conf inactive
Cc1ccc(/C=c2\sc3nc(-c4ccccc4Br)nn3c2=O)o1	none
c1cc2ccc3ccc(CN4CCOCC4)c4ccc(c1)c2c34	eLon inh 16.8 | E coli Lon conf inactive
Cc1nc(C)c(C(=O)OCC(=O)NCCc2ccc(F)cc2)s1	none (no result: GLD-1 TGE inh, MEX-5 binding, EBV gp42 inh, Bcl-xL primary, MCL1-BIM inh)
CN(C)C(=O)c1cccc(-c2cnc3c(NC=O)cc(-c4ccccc4N(C)C)cn23)c1	eLon inh active (no result: GLD-1 TGE inh, MEX-5 binding, EBV gp42 inh, Bcl-xL primary, MCL1-BIM inh) | E coli Lon conf 124
O=C1CCCC/C1=C\Nc1ccc(O)cc1	eLon inh 19.5 | E coli Lon conf inactive
CN(C)c1ccccc1-c1cc(NC=O)c2ncc(-c3cccc(C(F)(F)F)c3)n2c1	eLon inh active (no result: GLD-1 TGE inh, MEX-5 binding, EBV gp42 inh, Bcl-xL primary, MCL1-BIM inh) | E coli Lon conf active
CCCCC(=O)N(C)c1c(CC)nc2c(OCc3ccc(C(F)(F)F)cc3)cccn12	none (no result: GLD-1 TGE inh, MEX-5 binding, EBV gp42 inh, Bcl-xL primary, MCL1-BIM inh)
Nc1cc(=O)[nH]c(SCC(=O)Nc2ccc(N3CCCCC3)cc2)n1	none (no result: MEX-5 binding, EBV gp42 inh, Bcl-xL primary, MCL1-BIM inh)
C[C@H](NC(=O)C1CC(=O)N(c2ccc3c(c2)OCO3)C1)C(=O)NC1CCCC1 (some centres not stated)	none (no result: EBV gp42 inh)
CCCNC(=O)c1ccc2c(=O)c(O)c(-c3ccc(F)cc3)[nH]c2c1	MEX-5 binding -89.8, eLon inh 163.0 | E coli Lon conf 99.7
COc1ccc(NC(=O)Nc2ccc(OCc3ccccc3)cc2)cn1	MEX-5 binding -37.2, eLon inh 24.9 (no result: GLD-1 TGE inh, EBV gp42 inh, Bcl-xL primary, MCL1-BIM inh) | E coli Lon conf 24.7
OCc1ccccc1-c1cccc2nccn12	eLon inh 69.6 (no result: GLD-1 TGE inh, MEX-5 binding, EBV gp42 inh, Bcl-xL primary, MCL1-BIM inh) | E coli Lon conf inactive
COc1ccc(CN2CCN(C(=O)C3CCC(CNS(=O)(=O)c4ccccc4)CC3)CC2)c(OC)c1OC (configuration not stated)	eLon inh 142.6 | E coli Lon conf inactive
